# Screening results (PubChem BioAssay)
# This is a sample that favours compounds with a hit; in the whole collection about 4.8% have one here.
# hgDAF12 agonist – activates the H. glycines DAF-12 receptor ligand-binding domain. HEK293 GAL4-hgDAF12 UAS-luciferase reporter, agonist luminescence; normalized to butyrate control. activation, % at 6.8 µM. hit rate 1.8% among 370,000. AID 687014;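 active = activation above a cutoff set at the mean of all screened compounds plus 3 SD, cut at about 10% in these data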;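 note: 0% = DMSO wells and 100% = sodium butyrate wells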
# hcDAF-12 act – activators of H. contortus DAF-12 nuclear receptor. HEK293 hcDAF-12 lit1-tk-luc reporter, luminescence; 0% DMSO, 100% Δ7-dafachronic acid. activation, % at 6.8 µM. hit rate 1.4% among 370,000;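 active = activation above the mean of all tested compounds plus 3 SD, cut at about 5.5% in these data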;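 note: 100% = response to 3 µM Δ7-dafachronic acid high control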
# NR1D1 modulator – modulators of human Rev-erb alpha DNA binding; P20393; Rev-erbα–FITC-DNA binding, fluorescence polarization, 90 min; activity, % at 10 µM; hit rate 0.79% among 370,000; AID 1259318;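 active = activity above about 14%, limit read from the data; passing the limit was not always enough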;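 note: 0% = DMSO wells with 35 nM protein and 100% = DMSO wells with 750 nM protein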
# Target sequence (P20393 whole entry, looked up): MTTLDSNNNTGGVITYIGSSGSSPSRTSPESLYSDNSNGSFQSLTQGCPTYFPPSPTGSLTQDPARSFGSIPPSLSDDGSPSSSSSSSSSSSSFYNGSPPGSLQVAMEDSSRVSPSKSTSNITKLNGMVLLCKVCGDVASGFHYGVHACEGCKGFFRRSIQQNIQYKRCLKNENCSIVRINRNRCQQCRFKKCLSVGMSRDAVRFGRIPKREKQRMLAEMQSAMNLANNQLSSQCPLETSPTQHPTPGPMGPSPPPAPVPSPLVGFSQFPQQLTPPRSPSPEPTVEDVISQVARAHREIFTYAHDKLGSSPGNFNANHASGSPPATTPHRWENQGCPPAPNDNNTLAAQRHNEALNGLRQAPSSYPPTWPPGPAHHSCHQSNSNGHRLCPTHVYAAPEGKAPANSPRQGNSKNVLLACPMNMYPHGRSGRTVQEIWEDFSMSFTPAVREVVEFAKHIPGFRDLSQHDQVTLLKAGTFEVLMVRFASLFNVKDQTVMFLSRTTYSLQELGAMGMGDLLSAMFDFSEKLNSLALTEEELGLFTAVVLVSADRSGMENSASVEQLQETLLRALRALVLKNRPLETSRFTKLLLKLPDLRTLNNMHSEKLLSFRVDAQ
# DAX1 inh-1 – inhibitors of DAX1 repression of SF-1 activated StAR promoter | HEK293T StAR-luciferase reporter, SF-1/DAX-1 repression relief | inhibition, % at 6.8 µM | hit rate 1.1% among 370,000;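 active = inhibition above the mean over all tested compounds plus 3 SD, cut at about 3.6% in these data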;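 note: 0% = DAX-1 cells with DMSO and 100% = cells lacking DAX-1 with DMSO; higher inhibition means more luminescence from relief of DAX-1 repression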
# DAX1 inh-2 – inhibitors of human orphan nuclear receptor DAX1 (NR0B1). P51843. HEK293 Gal4-DAX1 luciferase reporter, luminescence. inhibition, % at 6.75 µM. hit rate 0.99% among 340,000;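 active = inhibition above the mean over all tested compounds plus 3 SD, cut at about 4.2% in these data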;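 note: 0% = DAX1-transfected cells with DMSO and 100% = empty-vector control cells with DMSO; inhibition shows as a rise in luminescence from relieved DAX1 repression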
# ssDAF-12 act – activators of S. stercoralis DAF-12 nuclear receptor. HEK293 ssDAF-12/GRIP1 lit1-tk-luc reporter, luminescence; % of 3 µM dafachronic acid response. activation, % at 6.8 µM. hit rate 1% among 370,000;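 active = activation above the mean over all tested compounds plus 3 SD, cut at about 0.9% in these data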;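 note: 0% = DMSO-only wells and 100% = 3 µM delta7-dafachronic acid wells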
# NR1D1 mod conf – confirmation of modulators of human Rev-erb alpha DNA binding. hit rate 61% among 3,000. shares compounds with NR1D1 modulator. Rev-erb alpha FITC-DNA binding, fluorescence polarization, 90 min. activation, % at 25 µM;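 active = activation at or above a set limit, or at least 3 SD above the negative control mean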;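 note: 0% = 35 nM protein with DMSO and 100% = 750 nM protein high control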
# RORg counter – affects RORgamma DNA binding in a Rev-erb alpha counter-screen; shares compounds with NR1D1 modulator; purified RORgamma protein-FITC-DNA binding, fluorescence polarization; IC50, µM; hit rate 8% among 910; AID 1259320;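 active = Compounds whose fitted half-maximal concentration for disrupting protein-DNA binding is below 10 micromolar; the record names Rev-erb in its text, so the target is in doubt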
# Active calls of the source: *; i = inactive; / = no result shown; ! = a repeat was not active.
SMILES,hgDAF12 agonist,hcDAF-12 act,NR1D1 modulator,DAX1 inh-1,DAX1 inh-2,ssDAF-12 act,NR1D1 mod conf,others
CCCCNC(=O)Cn1cnc2sc(C(=O)OCC)c(C)c2c1=O,-1.9,-0.5,35.2*,-0.4,0.0,-0.8,7.7,
Cc1ccc(NC(=O)NCc2nc3ccccc3n2C)cc1,1.0,1.3,-1.2,0.1,0.8,-0.3,/,
Cc1n[nH]c(=S)n(NC(=O)CC(=O)Nn2c(=S)[nH]nc(C)c2=O)c1=O,-1.6,-1.1,16.2*,-0.3,-0.4,-1.8,5.3,
Cc1cc(C)nc(NC(=O)/C=C/c2ccccc2Cl)n1,1.6,-0.8,-1.1,0.7,1.9,-0.7,/,
CC1(C)Oc2ccc(C(=O)NCCCN3CCCC3)cc2NC1=O,-1.5,1.8,-9.9,0.9,/,-1.3,/,
O=C(/C=C/c1cccc2ccccc12)NCCC1=CCCCC1,1.4,-1.4,29.0*,0.5,0.8,-0.8,38.2*,RORg counter=>40
CC(=O)c1cccc(NC(=O)c2cc(-c3ccc(F)cc3)on2)c1,4.3,-0.3,5.4,0.2,0.2,0.4,/,
COc1ccc(-c2nc3ccc(C)cn3c2Cc2ccccc2C(F)(F)F)cc1OC,0.9,-2.5,5.7,0.7,/,-1.4,/,
CC(=O)Nc1ccc(O)c(-c2nc3ccccc3s2)c1,14.4*,4.1,230.7*,0.6,-1.2,0.0,384.6*,RORg counter=>40
COc1ccc2oc(=Nc3cccc(F)c3)c(C(N)=O)cc2c1,9.6,2.0,3.0,1.1,0.0,-0.9,/,
Cc1nc(N2CCCCC2C)c2nnn(Cc3ccccc3)c2n1 (stereo not drawn),-2.4,-1.4,-1.8,-0.1,/,-1.4,/,
CCOc1ccc(-n2c(SCC(=O)c3ccc4ccccc4c3)nnc2-c2cccc(Cl)c2)cc1,3.1,-3.2,-1.4,0.0,/,-1.1,/,
CCOc1ccc(-n2c([S-])c(C(=O)Nc3ccc(S(=O)(=O)N4CCOCC4)cc3)[n+]3cc(C(N)=O)ccc23)cc1,4.8,0.9,90.6*,0.2,0.9,-0.3,42.5*,RORg counter=>40
Cc1cc(CN2CCOCC2)c(O)c(C2(C)CCCCC2)c1,2.1,-0.3,18.4*,-0.2,0.4,-0.8,24.0*,
Cc1cc(N(C)C(=O)c2ccc3c(c2)S(=O)(=O)c2cc(Cl)ccc2C3=O)c(C(F)(F)F)o1,-1.2,3.9,19.5*,-0.1,-0.1,-1.2,19.9*,
CCOC(=O)/C(C#N)=C\C=C1C=CN(C)C=C1,6.9,1.7,30.9*,1.4,2.3,-0.3,28.3*,
CC(C)(C)S(=O)(=O)/C(C#N)=C/c1cccn1S(=O)(=O)c1ccccc1,-1.4,-2.0,16.6*,-1.2,/,-1.3,10.7*,
O=[N+]([O-])c1ccc(O)c(-c2cc(C(F)(F)F)nc(-c3ccccc3)n2)c1,0.9,0.4,133.2*,-1.7,-0.9,-0.8,159.3*,RORg counter=7.96*
CCOc1ncccc1C(=O)Nc1ccc(Cl)c(S(=O)(=O)N2CCCC2)c1,-5.9,-4.2,32.9*,-1.4,-1.4,-2.4,18.6*,
COc1ccc(CC(=O)OCc2cc3ccccc3[nH]c2=O)cc1,-2.1,-0.8,-2.3,0.3,-0.2,-1.1,/,
CCc1ccc(-c2cc(C)no2)cc1S(=O)(=O)N1CCN(c2ccc(C(C)=O)cc2)CC1,-2.2,-3.2,27.5*,-1.2,-1.2,-1.8,17.5*,
COc1ccc(CC(=O)OCc2cc3ccc(C)cc3[nH]c2=O)cc1,1.6,2.2,34.0*,-0.4,0.1,-0.9,31.2*,
COc1cc(C(C[N+](=O)[O-])c2c(C)[nH]c3ccccc23)cc(OC)c1OC (stereo not drawn),-1.1,2.2,3.8,0.4,0.0,-0.3,/,
CCOC(=O)c1c(-c2ccc(F)cc2)csc1NC(=O)CN1C(=O)NC2(CCCCC2C)C1=O (stereo not drawn),0.6,-1.8,21.1*,0.0,0.7,-1.9,9.9,
CCOc1ncccc1C(=O)Nc1cc(S(=O)(=O)N2CCCCC2)ccc1Cl,-0.2,-0.7,22.6*,-1.9,1.8,-1.5,10.7*,
SMILES,hgDAF12 agonist,hcDAF-12 act,NR1D1 modulator,DAX1 inh-1,DAX1 inh-2,ssDAF-12 act,NR1D1 mod conf,others
CC(=O)Nc1sc2c(c1-c1cc3ccccc3o1)CCNC2,2.2,5.1,1.2,/,/,-0.3,/,
Cc1ccc(C(=O)n2nc(-c3ccccc3)nc2NCc2ccco2)cc1,0.9,-0.5,-0.5,0.8,-0.2,-1.3,/,
Cc1ccc(Oc2nccc(-c3ccc(Cl)cc3)n2)cc1,0.9,2.3,47.1*,-0.1,0.0,-0.4,45.6*,RORg counter=>40
CCOC(=O)Cc1csc(SCn2nnc3ccccc3c2=O)n1,1.2,1.4,0.3,-0.3,1.1,-1.3,/,
CCOC(=O)c1cnc2c(-c3ccccc3)c(C)nn2c1N,3.5,-0.6,12.1,0.3,1.3,-1.1,/,
COc1cc(=O)[nH]c(SC(C)C(=O)Nc2ccc3ccccc3c2)n1 (stereo not drawn),0.3,2.6,-5.4,-0.1,0.1,-0.3,/,
COc1ccc(N2CCCN(CC(=O)Nc3ccc(Cl)cc3)CC2)cc1,-1.1,-2.3,-4.3,1.3,/,-0.7,/,
O=C1CCCC2=C1C1(CCCC1)N=C(Nc1nc3ccccc3o1)N2,0.9,0.6,20.9*!,1.2,/,-0.4,-4.5,
O=C(CN1CCc2onc(-c3cccc(-n4cc(CO)nn4)c3)c2C1=O)N1CCOCC1,6.0,1.1,10.1,1.0,/,-1.1,/,
CC(C)(C)OC(=O)[C@H](Cc1ccccc1)NC(=O)c1ncn2c1c(=O)[nH]c1ccc(Br)cc12,-1.9,-1.2,168.3*,0.1,0.8,-0.7,-2.8,
CCOc1nc(-c2ccccc2)ccc1-c1noc(-c2cccs2)n1,1.9,-0.4,39.5*,-0.2,1.9,-0.7,14.5,
O=C(Nc1nc(=O)c2ccccc2s1)c1ccc(Cl)cc1,0.6,-0.3,78.3*,0.5,0.3,-0.5,107.2*,RORg counter=>40
COc1ccc(C(=O)C(=O)N2CCN(C(=O)c3ccccc3C(F)(F)F)CC2)cc1OC,0.3,-0.4,-6.8,0.1,/,-1.4,/,
O=c1c2ccccc2sc2ccc(Cl)cc12,4.6,-0.1,79.9*,-0.2,1.3,-1.6,77.4*,RORg counter=>40
CC1(C)Cc2c(sc3c2c(N)nc(=S)n3Cc2ccccc2)CO1,-1.1,-1.5,110.5*,0.9,/,-1.2,35.8*,RORg counter=>40
Cc1ccccc1NC(=O)c1nnn(-c2ccc3c(c2)OCCO3)c1N,9.6,1.4,0.9,1.3,1.4,-1.0,/,
Cc1cc(NC(=O)CSc2nc(-c3cccs3)nc3ccccc23)no1,-0.2,-1.6,28.2*,-4.4,-2.3,-1.6,19.5*,
COc1ccc(-c2cc(C(F)(F)F)c(C#N)c(SCC(=O)Nc3ccc(C)cc3)n2)cc1,-0.6,3.8,82.8*,0.8,1.1,-0.5,32.1*,
